PubChem BioAssay AID687014 (The Scripps Research Institute Molecular Screening Center, 2013)
Hit rate of the full screen: of about 370,000 compounds, about 6,800 (1.8%) were called active. Many of the other results were omitted from the sample, so actives are more common in it than they were. Unmarked numbers belong to inactive results.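 Rule for the calls: active = activation above a cutoff set at the mean of all screened compounds plus 3 SD (cut at about 10% in these data); inactive = the rest.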

system: Nuclear hormone receptor DAF-12 (Heterodera glycines), GAL4 fusion; experiment: H. glycines DAF-12 receptor agonists, primary screen, cell-based, luminescence, HEK293, GAL4 fusion, UAS-luciferase (AID 687014); conditions: HEK293 GAL4-hgDAF12 UAS-luciferase reporter, agonist luminescence; at 6.8 µM; stronger effect = higher value; normalized to butyrate control;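 note: 0% = DMSO wells and 100% = sodium butyrate wells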

Question: For `O=C1NC[C@H](CCCCN2C[C@H](Cc3ccccc3)N(Cc3ccccc3)C(=O)C2=O)N(CCc2ccc(O)cc2)C1=O`, which activation is on record?
Answer: 0.18%

Question: For `CCC(=O)Nc1sc(C(=O)Nc2ccccc2)c(C)c1C(=O)OC`, which activation is on record?
Answer: 13.4% (active)

Question: Which activation does the source give for `O=C(Nn1cnc2ccccc2c1=O)c1ccc([N+](=O)[O-])cc1Cl` here?
Answer: -0.41%

Question: Which activation does the source give for `CC(C)C(=O)NCc1cc(-c2ccc(Cl)cc2)no1` here?
Answer: -0.54%

Question: For `Cc1ccc2nc(-c3ccc(SCC(=O)Nc4cc(C)on4)nc3)[nH]c2c1`, which activation is on record?
Answer: 15.3% (active)

Question: Which activation does the source give for `O=C(NCCCn1ccnc1)c1cc(Br)c(Br)s1` here?
Answer: 1.27%

Question: With `CCOC(=O)c1cc(S(=O)(=O)NCCc2ccc(OC)c(OC)c2)cn1C` as the compound, how does the activation read?
Answer: 0.63%

Question: `O=C(c1ccco1)N1CCN(C(=O)c2cc(-c3ccccc3F)no2)CC1` was tested. Which activation did it give?
Answer: 0.91%

Question: With `COc1ccc(C(=O)O/N=C(\N)c2ccccn2)cc1[N+](=O)[O-]` as the compound, how does the activation read?
Answer: 17.4% (active)

Question: `Cc1ccnc(-n2sc3ccccc3c2=O)n1` was tested. Which activation did it give?
Answer: 4.36%

Question: For `CCOc1ccc(-n2c(SCC(=O)Nc3cc(C)c(NC(=O)c4ccccc4)cc3OC)nnc2-c2cccc(Cl)c2)cc1`, which activation is on record?
Answer: -2.83%

Question: With `Cc1ccc(C(=O)Nc2ncccc2C)cc1S(=O)(=O)N1CCOCC1` as the compound, how does the activation read?
Answer: 1.72%

Question: `C[C@@H](NC(=O)c1ccccc1OCC(=O)Nc1ccc(I)cc1)C(=O)N(C)Cc1ccccc1` was tested. Which activation did it give?
Answer: -2.59%

Question: Which activation does the source give for `O=S1(=O)c2ccc(Br)cc2-n2nncc2CN1Cc1cccc(Cl)c1` here?
Answer: 6.32%

Question: `CC(C)c1ccc(C(=O)NCCCc2ccccc2)cc1` was tested. Which activation did it give?
Answer: 9.47%

Question: With `O=C1CSc2ccc(C(=O)NCc3ccccn3)cc2N1` as the compound, how does the activation read?
Answer: 3.35%

Question: `COP(=O)(O)CNC(=O)OCc1ccccc1` was tested. Which activation did it give?
Answer: 2%

Question: For `COCCNC(=O)CSc1nc2sccc2c(=O)n1-c1ccccc1`, which activation is on record?
Answer: -2.26%

Question: For `Cc1cc2c(=O)n(CC(=O)NCC(=O)Nc3ccc(C(C)C)cc3)cnc2s1`, which activation is on record?
Answer: 1.17%

Question: How did the activation turn out when `CC(C)CNS(=O)(=O)CC1NCCc2ccccc21` (stereo not drawn) was run?
Answer: -0.34%

Question: Which activation does the source give for `Clc1cccc(Cc2c(-c3cccc(Cl)c3)nc3ccc(Cl)cn23)c1` here?
Answer: 6.04%

Question: How did the activation turn out when `Cc1cc(Br)ccc1NC(=S)NC1CCCC1` was run?
Answer: 1.25%

Question: With `COC(=O)c1ccc(CN2C(=O)[C@]3(OCCC=C[C@H]3C)c3c(Br)cccc32)cc1` as the compound, how does the activation read?
Answer: 4.21%

Question: With `COC(=O)c1ccc(NC(=S)NN2CCOCC2)cc1` as the compound, how does the activation read?
Answer: 10.6% (active)

Question: `CN(Cc1nc2ccc(F)cc2[nH]1)Cc1nc(CC2CC2)no1` was tested. Which activation did it give?
Answer: -0.98%

Question: Which activation does the source give for `CCOc1ccc(-c2nnc(-c3ccco3)o2)cc1` here?
Answer: 13.6% (active)

Question: For `CN(CC(=O)Nc1c(Cl)cccc1Cl)C(=O)CC1OC(=O)c2ccccc21` (stereo not drawn), which activation is on record?
Answer: -1.08%

Question: Which activation does the source give for `COC(=O)C(NC(C)=O)(Nc1nc2c(s1)CCCC2)C(F)(F)F` (stereo not drawn) here?
Answer: -0.75%

Question: How did the activation turn out when `CC(NC(=O)C(=O)N/N=C/c1ccc(Cl)cc1)c1ccccc1` (stereo not drawn) was run?
Answer: -4.35%

Question: `NS(=O)(=O)c1cc(C(=O)NCCOc2ccccc2)c(Cl)cc1Cl` was tested. Which activation did it give?
Answer: -5.7%

Question: Which activation does the source give for `COc1cccc(N(CC(=O)NC2CCCC2)C(=O)Cn2nnc(-c3ccc(C)o3)n2)c1` here?
Answer: 0.01%

Question: `CC(=O)c1ccc(S(=O)(=O)NCC2CCN(C(=O)C(=O)c3cccs3)CC2)cc1` was tested. Which activation did it give?
Answer: -0.16%

Question: For `COc1ccc(Sc2ccc(NC(=O)c3cccc(Cl)c3)cc2C#N)cc1`, which activation is on record?
Answer: 0.58%

Question: With `CCSc1ccccc1C(=O)Nc1ccc2c(c1)OCO2` as the compound, how does the activation read?
Answer: 3.85%

Question: Which activation does the source give for `O=C(OCCN1CCOCC1)C1(c2ccccc2)CCCCC1` here?
Answer: -2.44%

Question: How did the activation turn out when `COc1ccc(NC(=O)c2ccc(OC)cc2)cc1` was run?
Answer: 14.9% (active)

Question: With `C[C@@H]1CN([C@H](C)CO)S(=O)(=O)c2ccc(C#C[C@@H](C)O)cc2O[C@@H]1CN(C)Cc1ccc(-c2ccccc2)cc1` as the compound, how does the activation read?
Answer: 2.28%

Question: Which activation does the source give for `COc1ccc(-c2cc3ncccc3cn2)cc1` here?
Answer: 14.3% (active)

Question: How did the activation turn out when `CC(OC(=O)Cc1ccc(F)cc1)C(=O)N1CCc2ccccc21` (stereo not drawn) was run?
Answer: 0.83%

Question: For `COC(=O)c1cc2c(c3c4ccccc4n(S(=O)(=O)c4cccc(C)c4)c13)C(=O)N(Cc1ccccc1)C2`, which activation is on record?
Answer: 0.97%

Question: For `Cc1nn(-c2ccccc2)c2c1C(c1cccc([N+](=O)[O-])c1)N(c1ccccc1)C(=O)N2` (stereo not drawn), which activation is on record?
Answer: 2.5%

Question: With `COc1ccc(C2Nc3ccccc3C(=O)N2Cc2cccs2)cc1COc1c(C)cccc1C` (stereo not drawn) as the compound, how does the activation read?
Answer: 1.89%

Question: For `O=C(CSC(=S)N1CCOCC1)c1ccccc1`, which activation is on record?
Answer: 10.7% (active)

Question: `CCN(CC(=O)NCCc1ccccc1)S(=O)(=O)c1ccc(C)cc1` was tested. Which activation did it give?
Answer: -0.97%

Question: Which activation does the source give for `Cc1ccc(NC(=O)C2(N3CCC3=O)CCCCC2)cc1` here?
Answer: -1.36%

Question: With `COC(=O)[C@]12C[C@H](CC(=O)NCc3ccccc3)C(=O)N(Cc3ccccc3)C1=C[C@H](COCc1ccccc1)O[C@@H]2C` as the compound, how does the activation read?
Answer: -0.41%

Question: For `Cc1nc2ccc(C(=O)N3CCN(C(=O)C(C)(C)C)CC3)cc2n1C1CCCC1`, which activation is on record?
Answer: -0.38%

Question: `c1ccc2c(c1)nnn2-c1ccncc1` was tested. Which activation did it give?
Answer: 0.89%

Question: Which activation does the source give for `C[C@@H]1CN([C@@H](C)CO)C(=O)c2c(c3ccccc3n2C)-c2ccccc2CO[C@H]1CN(C)C(=O)C1CC1` here?
Answer: 0.34%

Question: `COc1ccc(-n2c(C)nn(CC3CC3)c2=O)cc1` was tested. Which activation did it give?
Answer: -0.88%

Question: Which activation does the source give for `O=S(=O)(c1ccc(Br)cc1)c1nc(-c2ccccc2)oc1N1CCOCC1` here?
Answer: -0.08%

Question: How did the activation turn out when `Nc1ncc(-c2cc3ccccc3oc2=O)s1` was run?
Answer: 11.9% (active)

Question: `CC(NC(=O)c1ccco1)C(=O)Nc1nc(-c2ccccn2)cs1` (stereo not drawn) was tested. Which activation did it give?
Answer: 1.66%

Question: Which activation does the source give for `O=C1CC[C@@]23CCCN2C(=O)CCC[C@H]3[C@H]1Cc1ccccc1` here?
Answer: -4.37%

Question: `N#CC1(Nc2ccc(-c3ccc(Cl)cc3)cc2)CCCC1` was tested. Which activation did it give?
Answer: 13.3% (active)

Question: For `O=C(Nc1ccn(Cc2ccccc2F)n1)c1ccc(COc2ccc(Cl)cc2Cl)o1`, which activation is on record?
Answer: -5.91%

Question: How did the activation turn out when `O=C(CSc1nc2ccccc2o1)N/N=C/c1ccccc1C(=O)O` was run?
Answer: 1.68%

Question: With `O=C(NC1CCCCCCC1)c1cccs1` as the compound, how does the activation read?
Answer: 2.58%

Question: `COc1cc(OC)cc(-c2cc3ccc(F)cc3cn2)c1` was tested. Which activation did it give?
Answer: 8.86%

Question: How did the activation turn out when `Clc1ccc(-n2c(SC/C=C/c3ccccc3)nnc2-c2ccco2)cc1` was run?
Answer: -0.13%

Question: How did the activation turn out when `Cc1ccc(-n2cc3ccc([N+](=O)[O-])cc3n2)cc1` was run?
Answer: 17.1% (active)

Question: For `N/C(=N\OC(=O)CCC1CCCCC1)c1ccccn1`, which activation is on record?
Answer: 14.7% (active)

Question: For `CC(=O)Nc1ccc(S(=O)(=O)NCC(=O)OCC(=O)c2ccc[nH]2)cc1`, which activation is on record?
Answer: -0.16%

Question: `Cc1nc2nc(SCC(=O)Nc3cccc(F)c3)[nH]c2cc1Br` was tested. Which activation did it give?
Answer: 0.38%

Question: For `CCN(C(=O)CSc1cccc[n+]1[O-])c1ccccc1`, which activation is on record?
Answer: -0.46%

Question: How did the activation turn out when `COc1ccc(-c2cn3ccc(C)cc3n2)cc1` was run?
Answer: 14.2% (active)

Question: `CCOc1ccc(OCc2cccc(C(=O)N(CC)CC)c2)cc1` was tested. Which activation did it give?
Answer: 15.3% (active)

Question: With `O=C(Nc1ncccc1O)c1ccc(C(=O)c2ccccc2)cc1` as the compound, how does the activation read?
Answer: 85% (active)

Question: `CCN(CC)S(=O)(=O)c1ccc(-c2cn3ccc(C)cc3n2)cc1` was tested. Which activation did it give?
Answer: 10.8% (active)

Question: Which activation does the source give for `COc1ccc(C=C(C#N)C#N)c(CSc2ccccn2)c1` here?
Answer: -4.02%

Question: `Cc1cc(-c2ccccc2)n2nc(C)c(-c3ccccc3)c2n1` was tested. Which activation did it give?
Answer: 0.2%

Question: For `CC(=O)N1CC2(C)CN(C(C)=O)CC(C)(C1)C2=O`, which activation is on record?
Answer: 1.11%

Question: For `CCC[C@H]1C(=O)CC[C@@]23CCCN2C(=O)CCC[C@@H]13`, which activation is on record?
Answer: 1.6%

Question: How did the activation turn out when `COC(=O)C[C@H]1CC[C@H]2[C@H](COc3ccc(NC(=O)C4CC4)cc3C(=O)N2C)O1` was run?
Answer: 1.59%

Question: For `O=[N+]([O-])c1cc(C(F)(F)F)ccc1NN=C1CCCC1`, which activation is on record?
Answer: 0.04%

Question: How did the activation turn out when `CCOC(=O)[C@]12CCCC=C1N(CCCOC)C(=O)[C@@H]2CC(=O)N1CCOCC1` was run?
Answer: 0.45%

Question: Which activation does the source give for `Clc1ccc(C(Cn2ccnc2)OCc2ccsc2Cl)c(Cl)c1` (stereo not drawn) here?
Answer: -0.6%

Question: `COC(=O)C1CN(CC(C)C)CCS(=O)(=O)N1Cc1ccc(F)cc1` (stereo not drawn) was tested. Which activation did it give?
Answer: -3.03%

Question: `CCCCCCCCNS(=O)(=O)/C=C/c1cc(C)ccc1CNC(=O)OC(C)(C)C` was tested. Which activation did it give?
Answer: 0.08%

Question: `COc1cc(/C=C/C(=O)n2cnc3ccccc32)cc(OC)c1OC` was tested. Which activation did it give?
Answer: -6.48%

Question: `O=C(Nc1cc(-c2nc3ncccc3o2)ccc1Cl)c1ccco1` was tested. Which activation did it give?
Answer: 2.36%

Question: `O=C(NC1CCCCN(Cc2ccc(Cl)cc2)C1=O)c1ccc(Br)cc1` (stereo not drawn) was tested. Which activation did it give?
Answer: -3.05%

Question: `O=C(NC1CCCC1)c1cc(-c2ccccc2)on1` was tested. Which activation did it give?
Answer: 36.2% (active)

Question: Which activation does the source give for `CCCC1CCC2(CCCN2CCOC(=O)NCc2ccccc2)CC1` (stereo not drawn) here?
Answer: -0.9%

Question: `O=C(CN1C(=O)C2C3C=CC(C3)C2C1=O)Nc1nc(-c2ccccn2)cs1` (stereo not drawn) was tested. Which activation did it give?
Answer: 0.17%

Question: Which activation does the source give for `COc1ccc(C(=O)CSc2nnnn2C)c(OC)c1` here?
Answer: 1.57%

Question: Which activation does the source give for `CCN(CC)C(=O)CC[C@@H]1CC[C@]2(CCCN(S(=O)(=O)C3CCCCC3)C2)O1` here?
Answer: 0.45%

Question: Which activation does the source give for `c1ccc(Nc2nc(-c3ccncc3)cs2)nc1` here?
Answer: 14.5% (active)
